Screening results from PubChem BioAssay.
Sampled rows, rich in hits. Any-hit rate of the full collection: about 10%.
NPR1 antag: Natriuretic polypeptide receptor (hNpr1) antagonism - Primary qHTS; Potency, µM (doses to about 46.3 µM), usual class: inhibitors; HEK293 hNpr1 GloSensor cGMP, ANP-stimulated luminescence; 1.6% of 76,000 active; AID 1347048, 2019; Atrial natriuretic peptide receptor 1 (Homo sapiens), P16066; calls by dose curve; further: nearly all actives have a fitted effect of over 60% in size
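Compound pre-incubated 30 min at room temperature on GloSensor-loaded HEK293 cells stably carrying hNpr1 and the pGS-40F cGMP biosensor. Stimulation uses hNppA at 0.1 nM final; luminescence is taken at baseline and 20 min post-agonist.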
NIH3T3 tox: Cytotoxic Profiling in NIH 3T3 Cell Line of Diverse Libraries Using Quantitative High-Throughput Screening. 4.3% of 94,000 active. Potency, µM (doses to about 96.7 µM), most hits filed as inhibitors. AID 1345082, 2018. NIH 3T3 viability, CellTiter-Glo ATP luminescence, 48-72 h; further: nearly all actives have a fitted effect of over 55% in size
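Cells were seeded at 400 per well, treated with pin-transferred compound, and kept 48 or 72 hr at 37 °C before CellTiter-Glo addition and luminescence imaging of cellular ATP.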
HEK cytotox: Cytotoxic Profiling in HEK 293 Cell Line of Diverse Libraries Using Quantitative High-Throughput Screening. HEK 293 viability, ATP luminescence (CellTiter-Glo), 48-72 h. Potency, µM (top dose mostly 115 µM), usual class: inhibitors. 6.6% of 94,000 active; further: nearly all actives have a fitted effect of over 60% in size
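HEK 293 seeded at 250 cells/well receive compound via pintool. After 48 or 72 hr at 37 degree Celsius, 5% CO2 and 95% humidity, CellTiter-Glo is dispensed and luminescence read following 10 min at room temperature.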
Luciferase inh: Firefly luciferase inhibition profiling of diverse chemical library using quantitative high-throughput screening; 2.5% of 76,000 active; purified P. pyralis luciferase, luminescence, biochemical; Potency, µM (series often up to 115 µM), usual class: inhibitors; further: nearly all actives have a fitted effect of over 65% in size
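Biochemical qHTS: compound (6-point titration) added to 10uM D-luciferin plus 10uM ATP in Tris acetate pH 7.5 buffer with Mg, Tween-20 and BSA, then purified enzyme at 10nM; light output imaged.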
GPT2 inh: Primary qHTS assay for inhibitors of Glutamate pyruvate transaminase 2 (GPT2). Alanine aminotransferase 2 (Homo sapiens), Q8TD30. Recombinant GPT2, coupled pyruvate oxidase/HRP Amplex Red fluorescence. Potency, µM (highest dose often 57.7 µM), usual class: inhibitors. 0.25% of 100,000 active. AID 1671188, 2021; further: nearly all actives have a fitted effect of over 60% in size
Target sequence (Q8TD30 whole entry, looked up): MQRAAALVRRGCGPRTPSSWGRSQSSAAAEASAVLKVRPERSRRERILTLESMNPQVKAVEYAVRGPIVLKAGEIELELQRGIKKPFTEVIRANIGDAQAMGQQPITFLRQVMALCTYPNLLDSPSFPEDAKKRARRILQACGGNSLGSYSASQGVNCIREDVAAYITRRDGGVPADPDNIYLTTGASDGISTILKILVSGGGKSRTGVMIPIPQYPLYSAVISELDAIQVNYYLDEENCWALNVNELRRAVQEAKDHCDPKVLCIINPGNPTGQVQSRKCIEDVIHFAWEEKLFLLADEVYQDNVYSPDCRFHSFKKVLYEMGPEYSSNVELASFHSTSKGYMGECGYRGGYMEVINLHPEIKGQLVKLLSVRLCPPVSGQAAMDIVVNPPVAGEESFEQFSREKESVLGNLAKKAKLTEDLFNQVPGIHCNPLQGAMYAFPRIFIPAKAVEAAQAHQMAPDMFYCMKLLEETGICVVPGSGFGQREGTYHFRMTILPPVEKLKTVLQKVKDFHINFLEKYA
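Fluorescence read-out: pyruvate from GPT2 turnover coupled to pyruvate oxidase, HRP and Amplex Red (0.2mM ThPP, 0.2U/mL PO and HRP, 50uM Amplex final). Substrates 250uM a-KG, 2mM L-alanine; enzyme 10ng/uL; 30 min RT.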
Large screens that a line does not name were inactive; ! = a repeat was not active. Unless noted, the call rests on the fitted dose curve; in most records, active means well fitted curve in the direction sought with a large enough effect; inconclusive means small, poorly fitted or top-dose-only effect, or another doubt; inactive means no such curve, though single readings can be large; an effect the other way counts as inactive or inconclusive.

Cc1ccc(-n2c(C3CCN(C(=O)Cc4cccc(F)c4)CC3)n[nH]c2=O)cc1	NIH3T3 tox 10µM
COc1cccc(-c2ccc(CN3CCCC(N[S+](=O)([O-])c4ccccc4)C3)cc2)c1 (stereo not given)	NIH3T3 tox 40µM, HEK cytotox 22µM (no result: NPR1 antag, Luciferase inh)
O=C(NC1CCN(c2cc(-c3cccs3)[nH]n2)C1)c1cccc(Cl)c1 (stereo not given)	NIH3T3 tox inconclusive, HEK cytotox 40µM, GPT2 inh inconclusive
CN1CCN(c2cc(=O)c3ccnc(-c4cccc(CO)c4)c3o2)CC1	NIH3T3 tox inconclusive
Cc1ccc(CN2CCC(C(=O)N3CCCCCCNC(=O)CC3)CC2)o1	none
COc1ccc(-n2nc(C3CCN(Cc4cccn4C)CC3)[nH]c2=O)cc1	NIH3T3 tox inconclusive, HEK cytotox 39.8µM
CNC(C)c1ccc(Oc2ccccc2)cc1 (stereo not given)	NIH3T3 tox 79µM, HEK cytotox 100µM (no result: NPR1 antag, Luciferase inh)
O=C(N[C@H]1CCN2C(=O)c3cc(-c4ccc(F)cc4F)ccc3NC(=O)[C@H]12)c1cccc(F)c1	NIH3T3 tox inconclusive, HEK cytotox inconclusive, Luciferase inh inconclusive
Cc1ccccc1C(=O)N1CCC(N2C(=O)c3c(c(C)nn3-c3ccccc3)C2C(C)C)C1 (stereo not given)	NIH3T3 tox inconclusive, HEK cytotox 39.8µM (no result: NPR1 antag, Luciferase inh, GPT2 inh)
O=c1n(-c2ccncc2)nc2n1CCN(Cc1ccsc1)C2	NIH3T3 tox inconclusive, HEK cytotox inconclusive, Luciferase inh inconclusive
CCOC(=O)C1=C(C)N=C2SC=C(CC(=O)Nc3cccc(OC)c3)N2C1c1cccc(OC)c1 (stereo not given)	NIH3T3 tox inconclusive, HEK cytotox inconclusive
CO[C@H]1[C@H](NC(=O)c2cc(C)oc2C)c2ccccc2C12CCNCC2	none
COCCOc1ncccc1-c1noc([C@@H]2CCCN2Cc2cccc(C#N)c2)n1	HEK cytotox inconclusive
COc1cc(F)ccc1-c1nccc2c(=O)cc(N(C)C3CCOCC3)oc12	NIH3T3 tox inconclusive
Cc1nc(CC(=O)NCc2ccc3[nH]c(-c4ccc(F)cc4)c(C)c3c2)cs1	NPR1 antag inconclusive, NIH3T3 tox inconclusive, HEK cytotox inconclusive, Luciferase inh 35µM
OC1CC(c2cc(N3CCC(c4nnc5ccccn45)CC3)ncn2)C1 (stereo not given)	none
CC1(Cc2ccc3c(c2)OCO3)CCCN(CC(=O)NCc2ccco2)C1 (stereo not given)	NPR1 antag inconclusive, HEK cytotox 45µM
CCOC(=O)[C@@H]1[C@H]2c3ccccc3N(CCOC)C(=O)[C@H]2N(C(=O)c2ccccc2)[C@@H]1c1ccccc1	NIH3T3 tox inconclusive, HEK cytotox 35µM (no result: NPR1 antag, Luciferase inh, GPT2 inh)
COc1ccc(Nc2ccnc(N3CCCC(C(=O)NCC(F)F)C3)n2)cc1 (stereo not given)	NIH3T3 tox inconclusive, HEK cytotox inconclusive (no result: NPR1 antag, Luciferase inh)
COc1ccc(-c2noc([C@@H]3Cc4nc[nH]c4CN3Cc3cccs3)n2)cc1	NIH3T3 tox 89µM, HEK cytotox inconclusive, Luciferase inh 71µM
O=C(NCc1ccc(F)cc1)c1cnc2n1CCN(CCc1ccccc1)CC2	NIH3T3 tox inconclusive, HEK cytotox inconclusive
O=c1n(-c2ccc(C(F)(F)F)cc2)nc2n1CCN(Cc1ccc(C(F)(F)F)cc1)C2	NPR1 antag inconclusive, NIH3T3 tox inconclusive, HEK cytotox 35µM!, GPT2 inh inconclusive
CC(C)CCN1C(=O)N(CCCc2ccncc2)C(=O)C12CCN(CC1=CC[C@H]3C[C@@H]1C3(C)C)CC2	none
CC(C)c1ccc(NC(=O)N[C@H]2CO[C@H]3[C@@H]2OC[C@H]3OC(=O)Nc2cccc(C(F)(F)F)c2)cc1	NPR1 antag inconclusive, NIH3T3 tox 25.1µM, HEK cytotox 28.2µM
COc1ccc(-c2noc(COC(=O)C3=CN(Cc4ccccc4)S(=O)(=O)N=C3C)n2)cc1	NPR1 antag inconclusive, HEK cytotox inconclusive
O=C(Nc1cccc(Cl)c1)c1nc2sccn2c1-c1cccc(C(F)(F)F)c1	NIH3T3 tox inconclusive, HEK cytotox inconclusive (no result: NPR1 antag, Luciferase inh)
CCn1nccc1C(=O)N1CC(Oc2ccc(-c3nc(-c4ccccc4)no3)cc2)C1	NPR1 antag 4.5µM, NIH3T3 tox inconclusive, HEK cytotox 11µM, Luciferase inh inconclusive
COc1ccc(C(=O)N2CCC(Oc3ncccc3C(=O)N3CCCCC3)C2)c(OC)c1 (stereo not given)	none
CC(C)CCN1CCc2ncc(C(=O)NCCOc3ccccc3)n2CC1	NIH3T3 tox inconclusive, HEK cytotox 28µM
Cc1nn(-c2ccccc2[N+](=O)[O-])c(C)c1[C@@H]1C=C[C@@H](NC(=O)Nc2cccc(C#N)c2)C1	NPR1 antag inconclusive, NIH3T3 tox inconclusive, HEK cytotox 39.8µM, Luciferase inh inconclusive
CC(C)CNC(=O)c1csc(-c2cccc(OC(C)C)c2)n1	NIH3T3 tox inconclusive, HEK cytotox 39.8µM
COC(=O)[C@@H]1Cc2c([nH]c3ccccc23)[C@H]2C[C@@H](NCc3cccnc3)C[C@@H](c3ccc(OC(F)(F)F)cc3)N21	NIH3T3 tox 31.6µM, HEK cytotox 28.2µM
Cc1noc(-c2ccc(OC3CN(C(=O)NC4CCCCC4)C3)cc2)n1	NPR1 antag inconclusive, NIH3T3 tox inconclusive, HEK cytotox 39.8µM
CN1CCCN(S(=O)(=O)c2ccc(Cl)cc2)c2ccccc21	NIH3T3 tox inconclusive, HEK cytotox inconclusive
O=c1cc(N2CCOCC2)oc2c(-c3ccc(F)cc3)nccc12	NIH3T3 tox 31.6µM, HEK cytotox inconclusive
c1ccc(-c2nc3ncccc3[nH]2)nc1	NIH3T3 tox inconclusive, HEK cytotox inconclusive
CNC(=O)CCn1ncc2cc(OCc3ccccc3-c3cccnc3OC)ccc21	NIH3T3 tox inconclusive, HEK cytotox inconclusive, Luciferase inh inconclusive
COc1ccc(-c2cc(C(=O)NCc3ccccn3)c3cnn(C)c3n2)cc1	NIH3T3 tox inconclusive, HEK cytotox inconclusive (no result: NPR1 antag, Luciferase inh)
CCC(CC)n1c(=O)n(Cc2ccc(C(=O)N(C)C)o2)c2cc(C(=O)O)cnc21	none
CCOC(=O)[C@H]1CN(C(=O)c2ccc3c(c2)OCCCO3)[C@]2(C)C(=O)N(CCOC)c3ccccc3[C@H]12	HEK cytotox inconclusive (no result: NPR1 antag, Luciferase inh, GPT2 inh)
COc1ccccc1-c1[nH]nc2ncc(C(=O)NCC3CCOCC3)nc12	NIH3T3 tox 39.8µM
COc1ccc(C(=O)Nc2ncc(-c3cccc(N(C)C)c3)c3c2OCC3)cc1	NPR1 antag inconclusive, NIH3T3 tox inconclusive, HEK cytotox 100µM, Luciferase inh inconclusive
CCOc1ccccc1C(=O)N1CCC[C@H]1c1nc(-c2ccc(F)cc2)no1	NIH3T3 tox inconclusive, HEK cytotox 35µM
CC(=O)Nc1cccc(C(=O)NC2CCCN(c3cc(-c4ccc(F)cc4)[nH]n3)C2)c1 (stereo not given)	HEK cytotox inconclusive, Luciferase inh inconclusive, GPT2 inh inconclusive
O=c1n(-c2ccc(Cl)cc2)nc2n1CCN(Cc1ccc(F)cc1)C2	NIH3T3 tox 28µM, HEK cytotox 40µM (no result: NPR1 antag, Luciferase inh)
COc1ccc(CCC(C)=O)cc1	none (no result: NPR1 antag, NIH3T3 tox, HEK cytotox, Luciferase inh)
COCCN(C)C(=O)c1cn2cc(-c3cccc(Cl)c3)n(CC3CC3)c(=O)c2n1	NIH3T3 tox inconclusive
